# Values without a mark were called inactive. Entries that show only a call come without a potency. For some of these results: Potency and affinity values are given separately. Activity calls are given as the source filed them. Unless noted, the rule behind the calls is not given here.
# How the values were obtained:
# [1] = antimalarial activity against Dd2 strain (AID 2302;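 active = growth inhibition above 50% at the single 2 µM test dose, taken to imply half-maximal potency below 2 µM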); details: P. falciparum Dd2 in RBCs, LDH growth readout, 72 h; at 2 µM; active compounds read high
# [2] = HepG2 cytotoxicity, primary screen, cytotoxicity control for P. falciparum antimalarial project, cell-based, ATP luminescence (AID 2303;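 active = inhibition above 50%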); details: HepG2 viability, 24-48 h, at 10 µM, active compounds read high
# [3] = target: L-lactate dehydrogenase (Plasmodium falciparum (isolate CDC / Honduras)) (UniProt Q27743); experiment: PfLDH activity inhibition – cell lysate, 3D7 strain, counter-screen for P. falciparum growth inhibition project (AID 2304); details: P. falciparum 3D7 crude extract, LDH APAD/NBT absorbance; at 2 µM; active compounds read high
# [4] = inhibition of 3D7 malaria parasite growth – strain 3D7 (AID 2306); details: P. falciparum 3D7 erythrocytic growth, LDH absorbance, 72 h; at 2 µM; active compounds read high
# [5] = target: Calcium-dependent protein kinase 1 (Plasmodium falciparum (isolate 3D7)) (UniProt P62344); experiment: PfCDPK1 kinase inhibitors, biochemical, TCAMS library (AID 1159585; cut-off not given, nearly all actives have IC50 up to about 0.98 µM;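 note: inhibitors leave more ATP so luminescence rises with inhibition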); details: recombinant PfCDPK1, Kinase-Glo ATP depletion luminescence
# [6] = target: Plasmodium falciparum protein kinase 6 (PK6, PF3D7_1337100) (UniProt Q8IDW1); experiment: PfPK6 kinase inhibitors, biochemical, TCAMS library (AID 1159586); details: recombinant PfPK6, Kinase-Glo ATP depletion luminescence
# [7] = target: Protein kinase 7 (PK7), Plasmodium falciparum 3D7 (PF3D7_0213400) (UniProt Q7YTF7); experiment: inhibition of Plasmodium PK7 catalytic activity – biochemical, TCAMS antimalarial set, Kinase-Glo luminescence (AID 1159587); details: recombinant PfPK7, Kinase-Glo ATP depletion luminescence
# [8] = target: Calcium-dependent protein kinase 4 (Plasmodium falciparum (isolate 3D7)) (UniProt Q8IBS5); experiment: PfCDPK4 kinase inhibitors, biochemical, TCAMS library (AID 1159588; cut-off not given, nearly all actives have IC50 up to about 0.91 µM); details: recombinant PfCDPK4, Kinase-Glo ATP depletion luminescence
# Calcium-dependent protein kinase 4 (Plasmodium falciparum (isolate 3D7)), sequence (Q8IBS5 whole entry, looked up): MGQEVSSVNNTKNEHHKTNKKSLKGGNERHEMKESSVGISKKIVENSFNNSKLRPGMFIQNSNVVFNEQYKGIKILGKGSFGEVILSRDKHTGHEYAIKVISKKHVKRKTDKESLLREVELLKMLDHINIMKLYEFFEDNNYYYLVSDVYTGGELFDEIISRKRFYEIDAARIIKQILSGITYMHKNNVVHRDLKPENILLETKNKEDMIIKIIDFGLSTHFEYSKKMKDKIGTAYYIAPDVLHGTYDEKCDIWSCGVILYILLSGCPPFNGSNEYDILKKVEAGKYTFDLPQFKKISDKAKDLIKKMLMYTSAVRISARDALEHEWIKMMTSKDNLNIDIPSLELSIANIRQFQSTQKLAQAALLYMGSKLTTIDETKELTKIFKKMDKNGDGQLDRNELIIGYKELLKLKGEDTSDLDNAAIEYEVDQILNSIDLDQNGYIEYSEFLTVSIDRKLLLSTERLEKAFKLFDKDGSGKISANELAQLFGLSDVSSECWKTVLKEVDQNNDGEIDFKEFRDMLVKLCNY
# Protein kinase 7 (PK7), Plasmodium falciparum 3D7 (PF3D7_0213400), sequence (Q7YTF7 1-343): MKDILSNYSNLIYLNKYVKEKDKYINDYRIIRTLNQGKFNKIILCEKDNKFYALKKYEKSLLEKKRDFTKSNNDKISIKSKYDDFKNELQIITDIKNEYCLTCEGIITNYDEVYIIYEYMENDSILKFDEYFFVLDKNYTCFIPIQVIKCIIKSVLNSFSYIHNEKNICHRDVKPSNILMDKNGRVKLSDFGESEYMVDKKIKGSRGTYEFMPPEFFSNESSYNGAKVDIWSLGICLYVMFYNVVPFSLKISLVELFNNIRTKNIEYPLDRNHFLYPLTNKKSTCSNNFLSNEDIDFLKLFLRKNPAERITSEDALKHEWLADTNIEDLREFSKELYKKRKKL
# Calcium-dependent protein kinase 1 (Plasmodium falciparum (isolate 3D7)), sequence (P62344 whole entry, looked up): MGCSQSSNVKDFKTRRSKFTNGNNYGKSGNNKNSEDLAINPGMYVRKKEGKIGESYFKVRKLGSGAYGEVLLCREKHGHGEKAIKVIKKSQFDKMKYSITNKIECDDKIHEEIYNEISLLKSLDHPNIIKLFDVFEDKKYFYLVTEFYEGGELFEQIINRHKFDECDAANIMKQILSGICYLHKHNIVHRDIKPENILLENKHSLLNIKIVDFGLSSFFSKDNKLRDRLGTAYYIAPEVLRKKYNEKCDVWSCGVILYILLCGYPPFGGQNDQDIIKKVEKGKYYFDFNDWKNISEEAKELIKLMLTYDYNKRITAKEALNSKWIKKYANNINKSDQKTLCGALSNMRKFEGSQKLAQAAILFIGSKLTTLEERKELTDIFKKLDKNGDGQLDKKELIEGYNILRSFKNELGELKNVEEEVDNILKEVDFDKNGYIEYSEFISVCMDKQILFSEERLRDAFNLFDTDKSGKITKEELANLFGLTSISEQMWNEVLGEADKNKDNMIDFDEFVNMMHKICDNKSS
# Plasmodium falciparum protein kinase 6 (PK6, PF3D7_1337100), sequence (Q8IDW1 1-305): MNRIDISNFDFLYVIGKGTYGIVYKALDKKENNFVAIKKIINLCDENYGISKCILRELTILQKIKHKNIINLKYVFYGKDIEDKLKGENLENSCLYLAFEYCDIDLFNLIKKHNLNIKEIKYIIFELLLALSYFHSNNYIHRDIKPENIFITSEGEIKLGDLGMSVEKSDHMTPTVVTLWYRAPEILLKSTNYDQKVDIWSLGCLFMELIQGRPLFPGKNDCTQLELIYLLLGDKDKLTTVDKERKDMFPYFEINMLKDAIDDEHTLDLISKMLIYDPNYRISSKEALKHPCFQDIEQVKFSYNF
# L-lactate dehydrogenase (Plasmodium falciparum (isolate CDC / Honduras)), sequence (Q27743 whole entry, looked up): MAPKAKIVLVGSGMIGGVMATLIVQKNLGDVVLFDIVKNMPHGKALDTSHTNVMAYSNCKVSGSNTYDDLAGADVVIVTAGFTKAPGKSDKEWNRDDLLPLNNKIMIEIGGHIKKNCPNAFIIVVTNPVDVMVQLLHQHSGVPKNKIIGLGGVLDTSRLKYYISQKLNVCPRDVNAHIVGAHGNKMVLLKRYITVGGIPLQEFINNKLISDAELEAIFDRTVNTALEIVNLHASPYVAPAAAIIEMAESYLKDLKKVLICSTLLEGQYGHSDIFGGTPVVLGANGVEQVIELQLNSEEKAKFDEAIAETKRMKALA
SMILES,growth inhibition [1],inhibition [2],inhibition [3],growth inhibition [4],outcome [5],outcome [6],outcome [7],outcome [8]
Cc1cc(Nc2ccccc2)nc(Nc2ccccc2C)n1,27%,8%,5%,85% (active),inactive,inactive,inactive,inactive
CN(C)CC(=O)NCC(NCCCNc1cc(=O)c2ccccc2[nH]1)c1cc(Br)cc(Br)c1 (stereo not drawn),2%,6%,1%,98% (active),inactive,inactive,inactive,inactive
Cc1ccc(C(C#N)c2ccc3c(C(F)(F)F)cc(C(F)(F)F)nc3n2)cc1 (stereo not drawn),36%,14%,2%,96% (active),inactive,inactive,inactive,inactive
Cc1nc2c(c(O)c1Cl)-c1ccc(Oc3cccc(C(F)(F)F)c3)cc1C2=O,95% (active),25%,-6%,94% (active),inactive,inactive,inactive,inactive
O=C(Nc1cccc(CN2CCCN(CCc3ccccc3)CC2)c1)c1cc2ccccc2s1,39%,37%,4%,93% (active),inactive,inactive,inactive,inactive
CCCCn1c(C(C)Oc2ccc(Cl)cc2Cl)nc2cc(S(N)(=O)=O)ccc21 (stereo not drawn),45%,24%,-2%,94% (active),inactive,inactive,inactive,inactive
c1cc(C2=N[C@H]3CCCC[C@@H]3N2)ccc1OCCCCCOc1ccc(C2=N[C@@H]3CCCC[C@H]3N2)cc1,23%,80% (active),-5%,101% (active),inactive,inactive,inactive,inactive
c1ccc(CNc2nc(NCCN3CCCCC3)nc3ccccc23)cc1,8%,19%,-11%,87% (active),inactive,inactive,inactive,inactive
Cn1cncc1C(=O)Nc1cccc(-c2cccc(-c3nc4ccccc4[nH]3)c2)c1,35%,9%,3%,102% (active),inactive,inactive,inactive,inactive
CS(=O)(=O)NCCCNCc1cccc(-c2csc(-c3nc4ccccc4[nH]3)c2)c1,9%,23%,8%,95% (active),inactive,inactive,inactive,inactive
CN(C)CCNc1nccc(N2CCc3ncnc(Nc4ccc(OCc5cccc(F)c5)c(Cl)c4)c3C2)n1,97% (active),65% (active),6%,100% (active),inactive,inactive,inactive,inactive
Cc1cc(C(=O)Nc2nc(-c3ccccn3)nc3ccsc23)no1,90% (active),44%,0%,98% (active),inactive,inactive,inactive,inactive
COc1ccccc1/C=C/C(=O)NCCC1CCN(CCCCCNC(=O)/C=C/c2ccc(Cl)c(Cl)c2)CC1,0%,34%,-4%,94% (active),inactive,inactive,inactive,inactive
O=C(NCCN1CCCCC1)c1ccc(CNC(=O)c2ccc(O)c(-c3ccc(Cl)c(Cl)c3)c2)cc1,68% (active),3%,-8%,93% (active),inactive,inactive,inactive,inactive
O=C(NC(Cc1ccccc1)C(=O)O)c1cc(=O)c2ccccc2o1 (stereo not drawn),10%,53% (active),-6%,99% (active),inactive,inactive,inactive,inactive
O=C(CCNc1ccnc(NCC2CCCCC2)n1)Nc1ccccc1,48%,55% (active),-3%,95% (active),inactive,inactive,inactive,inactive
CCCCCCCN1CC[C@@H](CCC(O)c2ccnc3ccc(OC)cc23)[C@@H](CC)C1 (stereo partly drawn),93% (active),34%,-1%,97% (active),inactive,inactive,inactive,inactive
CN1CCN(Cc2cccc(-c3ccc4c(Nc5ccc(Oc6ccccc6)cc5)ccnc4c3)c2)CC1,100% (active),41%,6%,101% (active),inactive,inactive,inactive,inactive
COc1cccc(CN2CCCN(Cc3cccc(NC(=O)c4cc5ccccc5s4)c3)CC2)c1,16%,17%,-9%,89% (active),inactive,inactive,inactive,inactive
COc1ccc(S(=O)(=O)Nc2ccc(C(=O)NCc3ccccc3C(F)(F)F)cc2)cc1N1CCN(CC2CC2)CC1,5%,27%,-3%,92% (active),inactive,inactive,inactive,inactive
CN(CCO)Cc1cccc(-c2ccc(NC(=O)c3cccc(C#N)c3)cc2)c1,57% (active),23%,9%,97% (active),inactive,inactive,inactive,inactive

SMILES,growth inhibition [1],inhibition [2],inhibition [3],growth inhibition [4],outcome [5],outcome [6],outcome [7],outcome [8]
COc1ccc(NC(=O)Nc2cccc(-c3ccncc3)c2)cc1N1CCN(C)CC1,57% (active),9%,5%,98% (active),inactive,inactive,inactive,inactive
Clc1cnc2ccc3c(c2c1CCN1CCC(NCc2cc4c(cn2)OCCO4)CC1)OCCO3,18%,3%,-2%,92% (active),inactive,inactive,inactive,inactive
COc1ccc2nccc(NC(=O)C3CCC(NCc4cnc(SC)c([N+](=O)[O-])c4)CC3)c2n1 (stereo not drawn),44%,8%,5%,89% (active),inactive,inactive,inactive,inactive
CC1(C)[C@H]2CC[C@@H](CNc3nc(NCCc4cnc[nH]4)nc(Nc4ccc5c(c4)OCO5)n3)[C@@H]1C2,88% (active),3%,-4%,101% (active),inactive,inactive,inactive,inactive
FC(F)(F)COc1ccc2ccccc2c1CNCCCCCCNCc1c(OCC(F)(F)F)ccc2ccccc12,95% (active),99% (active),2%,101% (active),inactive,inactive,inactive,inactive
Clc1ccccc1CCNCC1CCN(CC2CCCCC2)CC1,38%,45%,-5%,97% (active),inactive,inactive,inactive,inactive
COc1ccccc1N(C)CCNc1cc(C)nc(Nc2ccccc2)n1,13%,10%,-1%,96% (active),inactive,inactive,inactive,inactive
Cc1nn(CC(O)Cn2c3ccc(Br)cc3c3cc(Br)ccc32)c(C)c1Br (stereo not drawn),81% (active),4%,1%,98% (active),inactive,inactive,inactive,inactive
COc1ccc(-c2ccc(NC(=O)c3cccc(C#N)c3)cc2)cc1CN(C)C,10%,11%,0%,103% (active),inactive,inactive,inactive,inactive
Cc1cc(-c2ccc(NC(=O)N3CCc4cc(Br)c(N5CCN(C)CC5)cc43)cc2)cc(C)n1,4%,29%,-2%,92% (active),inactive,inactive,inactive,inactive
Cc1cc(NN=Cc2cccc(Cl)c2)c2ccccc2n1,100% (active),22%,0%,100% (active),inactive,inactive,inactive,inactive
CN1CCCC(CN2CCN(Cc3cccc(-c4ccc(-c5nc6ccccc6[nH]5)s4)c3)CC2)C1 (stereo not drawn),99% (active),52% (active),-6%,99% (active),inactive,inactive,inactive,inactive
COc1cc(Nc2ncc3c(C)nc(-c4cccc(Nc5ccc(CN6CCS(=O)(=O)CC6)cc5)c4)n3n2)cc(OC)c1OC,79% (active),2%,2%,90% (active),inactive,inactive,inactive,inactive
COc1ccc(NC(=O)C2c3ccccc3C(=O)N(C3CCCC3)C2c2cccs2)cc1 (stereo not drawn),75% (active),0%,-1%,93% (active),inactive,inactive,inactive,inactive
CCOc1cc(CC)ccc1C1CCN(CCN2CCC(CNC(=O)c3ccc(-c4ccc(C#N)cc4)cc3)CC2)CC1,100% (active),53% (active),5%,89% (active),inactive,inactive,inactive,inactive
CC1CN(c2ccc(C(=O)NCC3CC3)cc2NC(=O)OCc2ccccc2)CC(C)O1 (stereo not drawn),76% (active),-5%,-2%,91% (active),inactive,inactive,inactive,inactive
O=C(NC1CCN(c2ccnc3ccccc23)C1)c1cccc(C(F)(F)F)c1 (stereo not drawn),86% (active),28%,6%,94% (active),inactive,inactive,inactive,inactive
CN(CCCN)CCCNc1ccnc2cc(Cl)ccc12,-2%,1%,-10%,101% (active),inactive,inactive,inactive,inactive
CN1CCC(NCc2cccc(-c3ccc(S(=O)(=O)NCCN4CCCC4)s3)c2)CC1,1%,10%,-5%,91% (active),inactive,inactive,inactive,inactive
COc1ccc(CNCc2cccc(-c3csc(-c4nc5ccccc5[nH]4)c3)c2)cc1,22%,17%,-1%,100% (active),inactive,inactive,inactive,inactive

# From PubChem BioAssay
